Bioassay records as filed in PubChem.
Sfp inh: inhibitors of Bacillus subtilis Sfp phosphopantetheinyl transferase. Q9F4F7. Biochemical Sfp PPTase activity, qHTS. Potency, µM, for inactives: largest response in the series, negative = inhibition, usual class: inhibitors. 310,000 compounds, 3.5% hits;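 note: the enzyme is Sfp with the accession as filed and its product quenches rhodamine fluorescence; 0% = enzyme reaction without inhibitor and -100% = no enzyme wells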
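Sfp 15 nM + cpd, 15 min RT; start w/ rhodamine-CoA 5 uM, BHQ-2-YbbR 12.5 uM (final); 50 mM Hepes pH 7.6, 10 mM MgCl2, 0.01% NP-40, 0.01% BSA; read 525/598 nm at 0 and 30 min.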
G9a block: inhibitors of human histone lysine methyltransferase G9a. G9a H3K9 monomethylation, AlphaScreen, 2 h. 350,000 compounds, 8.8% hits. AID 504332. Q96KQ7. Potency, µM (highest dose often 102 µM), inactives show top-dose activity, negative = inhibition, most hits filed as inhibitors; note: % is set by controls: 0 for no effect and ±100 for the full control effect; nearly all actives have a fitted effect of over 75% in size
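G9a (20 nM) was preincubated 15 min with compound, then reacted 2 h at room temperature with 500 nM biotin-H3K9 peptide and 20 µM SAM. Monomethyl-H3K9 detected by AlphaScreen using anti-H3K9me1 antibody.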
L3MBTL1 block: inhibitors of human L3MBTL1 | AlphaScreen L3MBTL1–H3K9me1 peptide binding | AID 485360 | Potency, µM (doses to about 57.1 µM), for inactives: top-dose activity, negative = inhibition, usual class: inhibitors | 230,000 compounds, 0.66% hits | Q9Y468; note: % is set by controls: 0 for no effect and ±100 for the full control effect; nearly all actives have a fitted effect of over 60% in size
Target sequence (Q9Y468 whole entry, looked up): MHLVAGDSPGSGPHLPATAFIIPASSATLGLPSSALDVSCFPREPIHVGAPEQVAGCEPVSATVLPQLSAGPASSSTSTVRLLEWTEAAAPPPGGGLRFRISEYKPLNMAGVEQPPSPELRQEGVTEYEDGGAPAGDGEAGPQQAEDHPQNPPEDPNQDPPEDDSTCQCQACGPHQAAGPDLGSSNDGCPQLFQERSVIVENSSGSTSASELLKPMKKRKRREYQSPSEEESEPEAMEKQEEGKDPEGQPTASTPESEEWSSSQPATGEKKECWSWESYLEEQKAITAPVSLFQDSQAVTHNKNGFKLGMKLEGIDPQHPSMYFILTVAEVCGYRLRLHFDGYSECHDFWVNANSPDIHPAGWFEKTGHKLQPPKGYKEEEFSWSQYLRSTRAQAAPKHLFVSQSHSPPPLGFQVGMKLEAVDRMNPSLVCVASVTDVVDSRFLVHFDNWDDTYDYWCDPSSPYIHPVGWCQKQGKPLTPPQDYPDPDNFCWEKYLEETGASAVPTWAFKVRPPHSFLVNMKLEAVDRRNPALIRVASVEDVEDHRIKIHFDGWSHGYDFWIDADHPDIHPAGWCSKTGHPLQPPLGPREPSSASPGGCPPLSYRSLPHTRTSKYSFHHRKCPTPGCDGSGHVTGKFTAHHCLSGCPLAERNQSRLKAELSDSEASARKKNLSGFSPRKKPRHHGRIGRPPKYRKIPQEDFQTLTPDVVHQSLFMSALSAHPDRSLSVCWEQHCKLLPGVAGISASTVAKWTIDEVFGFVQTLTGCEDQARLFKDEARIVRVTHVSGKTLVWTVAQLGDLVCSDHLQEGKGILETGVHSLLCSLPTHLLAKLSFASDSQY
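AlphaScreen assay: L3MBTL1 (50 nM final) was preincubated 30 min at room temperature with biotinylated H3(1-15)K9me1 peptide (75 nM final), then 30 min with library compounds; streptavidin donor and nickel chelate acceptor beads (10 ug/mL final) added, 30 min dark.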
BAZ2B inh: blocks human BAZ2B; Q9UIF8; AlphaScreen BAZ2B-H3K14Ac peptide displacement; Potency, µM (series often up to 114 µM), without a hit: at the top dose activity change, negative = inhibition, actives largely listed as inhibitors; 360,000 compounds, 4.4% hits; AID 504333; note: % is set by controls: 0 for no effect and ±100 for the full control effect; nearly all actives have a fitted effect of over 60% in size
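AlphaScreen luminescence quantifies BAZ2B engagement of H3K14Ac peptide; the protein and biotinylated peptide are both at 50 nM final, buffer PBS pH 7.4 with 0.01% Tween-20, all steps at room temperature.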
HP1b chromo inh: blocks HP1-beta chromodomain binding to methylated histone tails. AID 540317. Potency, µM (doses to about 114 µM), for inactives: at the top dose activity change, negative = inhibition, actives largely listed as inhibitors. AlphaScreen HP1-beta / biotin-H3K9me3 peptide binding. 390,000 compounds, 0.56% hits; note: nearly all actives have a fitted effect of over 70% in size
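Compound inhibition of the preformed complex between 50 nM HP1-beta and 50 nM biotinylated H3K9me3 peptide was read by AlphaScreen. Buffer was PBS pH 7.4 with 0.01% Tween-20. Incubations ran 30 min at room temperature, with 10 ug/mL donor/acceptor beads.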
JMJD2A Tudor: blocks the human JMJD2A Tudor domain; O75164; AlphaScreen JMJD2A-Tudor / H3K4me3 peptide binding; Potency, µM (doses to about 114 µM), for inactives: at the highest dose activity change, negative = inhibition, actives largely listed as inhibitors; 390,000 compounds, 4.4% hits; note: % is set by controls: 0 for no effect and ±100 for the full control effect; nearly all actives have a fitted effect of over 50% in size
Starred values were filed as active, the others as inactive; ? = inconclusive; . = no result given; ! = not active in a repeat; [ ] = remark or other dose. Shown are actives, neighbours in structure and some others; about 12% of the full set was active somewhere. Calls come from the whole dose curve; as a rule, active = well fitted curve in the direction sought with a large enough effect; inconclusive = small, poorly fitted or top-dose-only effect, or another doubt; inactive = no such curve, though single readings can be large; an effect the other way counts as inactive or inconclusive. Potency is the fitted concentration of half-maximal effect.

SMILES	Sfp inh	G9a block	L3MBTL1 block	BAZ2B inh	HP1b chromo inh	JMJD2A Tudor
COc1ccc(-n2ccn(Cc3ccccc3Cl)c(=O)c2=O)cc1OC	.	-3%[59 µM]	.	4%	22%	-2%
C=CCN1c2ccccc2[C@]23C[C@@H](C(=O)OC)N(S(=O)(=O)c4ccc(Br)cc4)C2=NC(C(=O)OC)=C(C(=O)OC)[C@H]13	-1%	.	.	.	.	.
O=Nc1c(-c2ccccc2)cc2ccccn12	-10%	40µM*	?	79µM*	7%	-36%
CCc1ccc(NC(=O)CN2CCN(Cc3ccccc3)S2(=O)=O)cc1	.	10%[59 µM]	.	-17%	16%	-10%
CCOC(=O)c1c(NC(=O)COc2cccc(C)c2C)sc2c1CCCCC2	.	11µM*	.	2%	-11%	-11%
COc1cc(CN2CCN(C(=O)c3cccc4ccccc34)CC2)cc(OC)c1O	-29%	6.3µM*	1%	50µM*	?	22µM*
Cc1cccc(OCCn2c(-c3ccc(Cl)cc3)nc3ccccc3c2=O)c1	.	-33%[59 µM]	.	14%	30%	3%
COCCCNC(=S)N/N=C/c1cccc(OC)c1O	7%	.	-3%	6.3µM*	18%	?
COc1ccccc1NS(=O)(=O)c1cc(N)ccc1N1CCCCC1	11µM*	4µM*	-24%	?	-27%	56µM*
O=C(Nc1ccccc1C(=O)Nc1ccccc1)c1ccco1	18%	12%	.	-2%	-19%	-10%
Cc1cccc2nc(-c3ccco3)c(Nc3ccccc3)n12	-16%	?	.	40µM*	-4%	?
Cc1ccc(NCc2n[nH]c(=S)n2Cc2ccccc2)cc1Cl	5%	18µM*	?	?	-3%	?
COc1cc(C(c2c(C)[nH][nH]c2=O)c2c(C)[nH][nH]c2=O)cc(Cl)c1O	7%	45µM*	.	?	21%	5%
CC1Cc2cc(S(=O)(=O)NCc3ccc(F)cc3)ccc2N1C(=O)C1CCC1 (centres undefined)	.	-5%[59 µM]	.	1%	34%	-14%
O=[N+]([O-])c1cc(-c2nnc(Nc3ccc(O)cc3)c3ccccc23)ccc1N1CCOCC1	-10%	20µM*	-10%	?	?	?
N#Cc1cc2ccccc2n2nnnc12	6%	50µM*	.	-10%	17%	0%
C/C(=N\NC(=O)c1ccc(Cl)cc1)c1cccnc1	-2%	7%	.	-1%	-18%	-20%
O=C1OCCC1Sc1nnc(-c2ccc(Cl)cc2)n1Cc1ccccc1 (centres undefined)	13%	11µM*	-1%	11%	52%	-2%
O=C(Nc1nncs1)c1cccnc1Cl	8%	1.4µM*	10%	-5%	5%	-18%
COc1cc2c(cc1OC)C(c1ccc(N(C)C)cc1)CC(=O)N2 (centres undefined)	-27%	?	.	?	-16%	?
Cc1ccccc1OCCSc1nc2ccc(NC(=O)c3cccc(F)c3)cc2s1	.	66%[59 µM]	.	11%	79%	10%
Cc1ccc(S(=O)(=O)N2CCCc3cc(NC(=O)c4cccc(Cl)c4)ccc32)cc1	.	9%[59 µM]	.	-17%	15%	-17%
NS(=O)(=O)c1ccc(NC(=S)NCc2ccc3c(c2)OCO3)cc1	20µM*	.	-7%	?	3%	-12%
O=C(NCCCN1CCN(c2cccc(Cl)c2)CC1)c1ccc2nc(Cc3ccccc3)oc2c1	.	?	.	?	-11%[57 µM]	?
COc1ccc2[nH]c(=O)c(CNc3ccccc3OC)cc2c1	16µM*	35µM*	-2%	?	-15%	?
SMILES	Sfp inh	G9a block	L3MBTL1 block	BAZ2B inh	HP1b chromo inh	JMJD2A Tudor
O=C(CSc1ccc(-c2ccco2)nn1)NCCc1ccccc1	32µM*	35µM*	.	-6%	51%	-16%
COc1ccccc1C(=O)Nc1ccc(S(=O)(=O)Nc2cc(C)nc(C)n2)cc1	12%	2%[12.7 µM]	.	5%	28%	-1%
CC(Sc1nc2cc([N+](=O)[O-])ccc2n1-c1ccc(F)cc1)C(=O)NCc1ccc2c(c1)OCO2 (centres undefined)	2.2µM*	?	-2%	?	-13%	?
O=[N+]([O-])c1cccc2c(Cl)ccnc12	79µM*	.	-1%	-39%	26%	0%
N#Cc1ccc(-n2nccc2-c2cnc3n(c2=O)CCS3)cc1	22%	-7%[12.7 µM]	.	8%	-11%	50µM*
Cc1cnc(NC(=O)C2COc3ccccc3O2)s1 (centres undefined)	5%	35µM*	-8%	?	-2%	?
CCC(=O)N1CCc2cc(Br)cc(S(=O)(=O)N3CCCC(C(=O)NCc4ccccc4)C3)c21 (centres undefined)	.	5%[59 µM]	.	-2%	34%	-3%
CCCCN1C(C(=O)c2ccccc2)=C(OC(=O)CC)c2ccccc2S1(=O)=O	.	-33%[59 µM]	.	-19%	30%	-30%
O=[S+]([O-])(c1ccc2c(c1)OCCO2)N1CCN([S+](=O)([O-])c2ccccc2Br)CC1	.	.	.	.	.	-10%
Cc1cc(C)c(C(=O)COC(=O)c2ccc([N+](=O)[O-])o2)cc1C	1%	?	.	.	-19%	-22%[11.4 µM]
O=C(CSC1=NS(=O)(=O)c2ccccc21)Nc1ccccc1	13µM*	7.9µM*	.	?	31%	-15%
CCOc1ccc(CN2CCN(C(=O)c3ccccc3)CC2)cc1	-23%	?	-1%	?	?	-13%[11.4 µM]
CCn1c(CS(=O)Cc2ccc(Cl)cc2Cl)nnc1SCc1c(Cl)cccc1Cl (centres undefined)	-14%	16µM*	5%	8%	20%	-24%
CCOC(=O)/C=C/S(=O)(=O)c1ccc(NC(C)=O)cc1	40µM*	25µM*	-4%	16%	-1%	-23%
Cc1ccc(/C=C2\SC(=S)N(NS(=O)(=O)c3ccc(C)cc3)C2=O)cc1	-4%	.	-7%	50µM*	-5%	?
CCc1ccc(CNC(=O)c2cc3ccccn3n2)cc1	.	6%[59 µM]	.	0%	12%	-14%
COc1cccc(CNC(=O)c2c[nH]n3c(=O)c(Cl)c(C)nc23)c1	-13%	45µM*	-6%	-3%	18%	-10%
CCOC(=O)N1CCC(NCCNC(=O)c2cccs2)CC1	-20%	?	1%	79µM*	?	1.8µM*
CC(C)CO/N=C1/C[C@@H](O)[C@@H](O)[C@@H]2[C@@H]3C(=O)N([C@@H](C)c4ccccc4)C(=O)[C@H]3CC[C@H]12	1%	.	.	.	.	.
C1CCC[C@H]2CCCN3CC[C@H](CCCCCC[C@@H]4CCCN5CC[C@H](CC1)OC45)OC23	37%	27%[59 µM]	.	.	.	.
COc1ccc(C(=O)NC(=S)NNC(=O)c2ccc3ccccc3n2)cc1	13%	13µM*	?	79µM*	-23%	50µM*
